Assay results: PubChem BioAssay AID1159580 (chemical genetic matrix, 2015)
Screen size: about 5,500 compounds; about 2,000 (36%) were called active. About 18% were inconclusive and are not listed. Rule as the data show it: active = normalized growth mostly below about 0.91 (no sharp cut-off); inconclusive = no clear call, values can overlap the other calls; inactive = mostly above about 0.92. The list shows a part of the results.

Assay: chemical genetic growth profiling, strain panel (AID 1159580);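 also: tested at 20 µM; growth read once vehicle control cultures reached saturation at 30 °C; 1 = growth at the plate median or of vehicle wells; lower values mean less growth of the strain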
Conditions: S. cerevisiae deletion strains, growth OD
[1] = locus YAL013W, strain DEP1, hits give low values
[2] = locus YAL040C, strain CLN3, hits give low values
[3] = locus YCL061C, strain MRC1 (second series), hits give low values
[4] = locus YER002W, strain NOP16, hits give low values
[5] = locus YGR078C, strain PAC10, hits give low values
[6] = locus YGR229C, strain SMI1, hits give low values
[7] = locus YMR263W, strain SAP30, hits give low values
[8] = locus YNL175C, strain NOP13, hits give low values
[9] = locus YNL197C, strain WHI3, hits give low values
[10] = locus YNL224C, strain SQS1, hits give low values
[11] = locus YOR083W, strain WHI5 (second series), hits give low values

Measured: normalized growth

N[C@H](CCC(=O)NCS(=O)(=O)O)C(=O)O
inactive: [1] 1.01 | [2] 0.996 | [3] 1.01 | locus YDR150W, strain NUM1, hits give low values 1 | locus YDR363W, strain ESC2, hits give low values 1.02 | [4] 1.02 | [5] 0.997 | [6] 1.03 | [7] 1.01 | locus YMR307W, strain GAS1, hits give low values 1 | locus YNL128W, strain TEP1, hits give low values 1 | [8] 0.998 | [9] 0.997 | [10] 0.986 | locus YNL322C, strain KRE1, hits give low values 1.01 | [11] 0.981 | locus YPL055C, strain LGE1, hits give low values 1.02 | locus YPL241C, strain CIN2, hits give low values 1

C[C@H]1CC2C3CCC4=CC(=O)C=C[C@]4(C)[C@@]3(Cl)[C@@H](O)C[C@]2(C)[C@@]1(O)C(=O)CO (stereo partly specified)
inactive: [1] 0.982 | [2] 1.03 | [3] 1.01 | [4] 0.997 | [5] 0.989 | [6] 0.994 | locus YJR075W, strain HOC1, hits give low values 1.01 | [7] 1.01 | locus YNL153C, strain GIM3, hits give low values 0.981 | [8] 0.994 | [9] 0.934 | [10] 0.967 | [11] 0.954
